Data on 52 compounds can be found in ChEMBL document CHEMBL3988442, “University of Dundee, Small-Polar-MMV Screening Library” (2021).

Screen size: about 48,000 compounds; about 13,000 (27%) showed an effect of 50% or more. Some of the results follow.

The subject of this assay is Wolbachia pipientis. The assay can be described thus: Anti-Wolbachia Cell-Based Screen. It counts as functional. Further details: scale not given: in the data most compounds retested in dose-response had high values. Particulars: 5 µM.
As to `OC[C@@H]1CCCN1c1nccc(-c2c[nH]nc2-c2ccncc2)n1`, the “Percent Effect” value was found to be 132.9%. Then `Fc1cccc(-c2n[nH]cc2-c2nc(CN3CCOCC3)no2)c1`, with 25.75%; and `Cc1nnc(N2CCCC3(CN(c4ccccn4)CCO3)C2)o1.O=C(O)C(F)(F)F` (configuration not stated), with 102.3%; and `Cc1ccoc1C(=O)N1CCNCC1C(=O)NCc1ccncc1` (configuration not stated), with -11.73%. The value for `CNC(=O)CC1CCN(C(=O)NCC2(c3ccccc3F)CC2)CC1` was 17.39%; that for `O=C(O)C(F)(F)F.O=C(c1ccccc1)N1CCC2(CCCN2c2ncccn2)CC1` was 93.81%; that for `Cn1cc(C2CCCN2C(=O)c2cnc(-c3ncccn3)s2)cn1` (configuration not stated) was 107.5%. For `CS(=O)(=O)N1CCO[C@@H]2CCN(Cc3ccncc3)CC[C@H]21.O=C(O)C(F)(F)F.O=C(O)C(F)(F)F`, the “Percent Effect” value is given as 114.1%. Consider `Cc1ccc(CN2Cc3c(C(=O)N(C)C)nn(C)c3C2)s1.O=C(O)C(F)(F)F`, for which the “Percent Effect” value came out at -8.124%.

Consider `CC(=O)N1CCN(CC(N)=O)CC(COc2ccccc2)C1` (configuration not stated), for which the “Percent Effect” value was 106.5%. Regarding `O=C(c1cccnc1)N1CCOC(CCCc2ccccc2)C1` (configuration not stated), the “Percent Effect” value was 4.666%. With `CS(=O)(=O)Cc1ccc(NC(=O)c2cccnc2)cc1F`, the “Percent Effect” value is reported as 11.8%.

As to `CN1CCN(C2CCN(CCOc3ccccc3)CC2)C1=O`, the “Percent Effect” value is listed as 94.15%. As to `Cc1nn(-c2ccccc2Cl)c(C)c1CCC(=O)NCCS(C)(=O)=O`, the “Percent Effect” value is listed as 98.33%. Consider `Cc1ccc(C(=O)NC2CCN(S(C)(=O)=O)CC2)c(=O)[nH]1`, for which the “Percent Effect” value came to 87.03%.

With `O=C(NCc1cccs1)C1CCN(c2cc(-n3ccnc3)ncn2)CC1`, the “Percent Effect” value was -1.807%.

In the case of `CC(NS(C)(=O)=O)C(=O)N(C)Cc1cnn(-c2ccc(F)cc2)c1` (configuration not stated), the “Percent Effect” value turned out to be -5.663%. Turning to `O=c1c2ccc(C(F)(F)F)cc2ncn1CCCN1CCCCC1CO` (configuration not stated), the “Percent Effect” value worked out at 127.8%. The value for `O=C(c1ccc(N2CCCC2)nn1)N1CCCc2ccc(F)cc21` was -11.11%; that for `CC(C)CC(C#N)NC(=O)CCNC(=O)C(C)(C)C` (configuration not stated) was 9.809%; that for `O=C(NC1CCNC1)C1(N2CCCCC2)Cc2ccccc2C1` (configuration not stated) was 108.7%. The value for `COCc1nccc(C2CCCN(Cc3ccccc3C#N)C2)n1` (configuration not stated) was -3.966%. Then `COc1c(CNCC(=O)N2CCN(C)CC2)c(C(C)C)nn1C`, with 95.67%.

With `CCC1CN(Cc2nnc(C3CC3)o2)CCC(=O)N1Cc1ccccc1` (configuration not stated), the “Percent Effect” value is 1.6%. `CCN(Cc1ccc2c(c1)OCO2)S(=O)(=O)N(C)C`: the “Percent Effect” value stood at 94.54%. The value for `CN(CCc1ccccn1)C(=O)c1ccccc1F` was -16.13%; that for `N#Cc1ccccc1CNC(C(=O)N1CCOCC1)c1ccccc1` (configuration not stated) was -7.429%. Then `CCN1C(=O)C(c2ccccc2)CC12CCN(c1ncccn1)CC2` (configuration not stated), with -1.132%; and `CN1C(=O)[C@H]2CC[C@@H]1CN(C(=O)c1nnc3n1CCCCC3)C2`, with 10.69%; and `CN1CC2(COCCN(c3ncccn3)C2)OCC1=O` (configuration not stated), with -2.048%.

As to `COc1cccc2c1OCC(Cc1cnc(N)c(C)c1)C2` (configuration not stated), the “Percent Effect” value is reported as 43.69%. Then `Cc1cc(-c2ccc(=O)n(CCNC(=O)C3CCC3)n2)c(C)o1`, with 82.02%; and `CS(=O)(=O)NC1CCN(C(=O)NCC2CCCO2)CC1` (configuration not stated), with -8.8%. The value for `CCn1nc(C)c2nc(C(C)C)nc(N3CCCCC3)c21` was -10.35%. In the case of `CC1CN(S(=O)(=O)c2ccc(F)cc2)c2cccnc2O1` (configuration not stated), the “Percent Effect” value is on record as -6.329%. On to `COc1cc(C#N)ccc1OC12CCCN(CC1)C2` (configuration not stated), for which the “Percent Effect” value worked out at 107.4%. Then `CCC(C)NC(=O)c1ccccc1-n1cnnn1` (configuration not stated), with -7.012%; and `CCCc1noc(CCCC(=O)N2CCCC(n3ccnc3C)C2)n1` (configuration not stated), with -4.622%; and `Cc1cnc(N2CCC3(CC2)CC(NC(=O)N(C)C)CO3)nc1` (configuration not stated), with 3.12%.

As to `c1ccc(C2CCN(c3cncc(-n4cccn4)n3)CC2)cc1`, the “Percent Effect” value is -3.284%. For `CCN(CC)c1ccc(NS(=O)(=O)c2cnn(C(C)C)c2)cn1`, the “Percent Effect” value stood at -6.938%. The value for `CN(C)Cc1cnc2n1CCN(C(=O)NC1CCCC1)CC2.O=C(O)C(F)(F)F` was -15.13%; that for `CC(C)(C)c1cnc(CN2CCN(c3ncccn3)CC2)o1` was -4.757%. Take `CSc1ccccc1NC(=O)CCN1CCC(C(=O)N(C)C)CC1`: the “Percent Effect” value is 8.025%. Take `CC(C)CS(=O)(=O)CC(=O)N1CCCC1c1noc(C2CC2)n1` (configuration not stated): the “Percent Effect” value was -6.47%. Take `c1csc(N2CCCN(Cc3nc(C4CC4)no3)CC2)n1`: the “Percent Effect” value came to -5.415%. The value for `CC(SCc1cc(Br)cc2cccnc12)C(N)=O` (configuration not stated) was -22.01%; that for `Cc1cnn(CC2CN(CCS(=O)(=O)c3ccccc3)CCO2)c1` (configuration not stated) was 5.078%; that for `O=C(CN1CCCCCC1)NCc1cccnc1Oc1ccccc1` was -1.634%. As to `CN1CC2(CCCN(c3cc(N4CCCCC4)ncn3)C2)OC1=O` (configuration not stated), the “Percent Effect” value was -3.477%.

In the case of `CC(C)N1CCCC2(CCN(C(=O)CCCn3cncn3)C2)C1=O` (configuration not stated), the “Percent Effect” value is recorded as 0.7052%.

Take `CCC1=N[C@@]2(CC[C@@H]3CN(C(=O)NCC(C)C)C[C@@H]32)C(=O)N1CCOC`: the “Percent Effect” value amounted to 5.071%.
